# In PubChem BioAssay (NCI):
# Several values for one entry are separate records, joined by “and”; a condition that tells them apart may be missing. Equal entries are not always repeated. About 83,000 compounds went through this panel and 20% of them were active in at least one assay; those are over-represented in the sample as a whole.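 Each cell line was grown in a 96-well plate and treated with one concentration of compound for 48 hours. Values below 10 were considered active.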 Activity calls are given as the source filed them.
# System: MDA-MB-468 breast
# Test: NCI-60 one-dose screen, 48 h (100 = growth as untreated, 0 = no growth, -100 = all killed)
# Conditions: 10 µM unless noted
row,Compound,growth
1,COc1ccc2nc3cc(Cl)ccc3c(NCCCCCN3CCCCC3)c2c1,-53.3% (active)
2,CCCCCCCCCCCCNCCCc1ccccc1,13% (inactive)
3,Nc1ccc2c(c1)C(=O)NC2=O,75.4% (inactive)
4,Cc1nn(-c2ccc(Cl)cc2)c(=O)n1CCOc1ccccc1Cl,105% (inactive)
5,Cc1cc(Nc2nc(SCc3ccc(C(=O)Nc4ccc(F)cc4N)cc3)nn3cccc23)n[nH]1,47.7% (inactive)
6,O=C1C(Nc2ccccn2)=C(I)C(=O)c2ncccc21,-70.1% (active)
7,O=c1[nH]nc(-c2ccccc2)c2sc3ncc(-c4ccc(Br)cc4)n3c12,13.7% (inactive)
8,COc1ccc2cc3[n+](cc2c1OC)CCc1cc2c(cc1-3)OCO2,1.68% (active)
9,Cc1ccc(NS(=O)(=O)c2ccc3c(c2)C(=O)CC(c2ccc(C(=O)C(C)C)cc2)N3)cc1C (stereo not given),-3.79% (active)
10,CC(=O)NC1=C(C#N)C(c2ccccc2Cl)c2c(ccc3ccccc23)O1 (stereo not given),14% (inactive)
11,Cc1cc(NC(=O)CSCC(=O)O)no1,114% (inactive)
12,COc1ccc(C(=O)c2c(N)c(C#N)cn2-c2cccc(OC)c2)cc1,-3.17% (active)
13,COc1cc(CNC(=O)CCCC/C=C/C(C)C)ccc1OCc1nnc(Nc2ccccc2F)o1,58.9% (inactive)
14,CCCCC[C@H]1CC=C2C(=O)C=C[C@@H]2CC=CCCCC(=O)O[C@@H](CCCCC)CC=C2C(=O)C=C[C@@H]2CC=CCCCC(=O)O[C@@H](CCCCC)CC=C2C(=O)C=C[C@@H]2CC=CCCCC(=O)O1,7.64% [8.75 µM] (active)
15,O=C1C=C(Nc2cccc(Br)c2)c2ccccc2C1=O,90.2% (inactive)
16,CC1(C)CC[C@]2(C(=O)N3CCCNCC3)CC[C@]3(C)C(=CC[C@@H]4[C@@]5(C)CCC(=O)C(C)(C)[C@@H]5CC[C@]43C)[C@H]2C1,106% (inactive)
17,S=P(N1CC1)(N1CC1)N1CC1,106% (inactive) and 67.8% (inactive)
18,Cc1cccc(CC(=O)c2ccccc2)n1,92.8% (inactive)
19,COc1cc(NCC(O)CN(CC(C)C)CC(C)C)c2nc(C)ccc2c1 (stereo not given),-6.94% (active)
20,C=C1C(=O)O[C@H]2[C@H]1CC/C(Cn1cc(CNCCc3c[nH]c4ccccc34)nn1)=C\CC[C@@]1(C)O[C@@H]21,37.3% (inactive)
21,Cc1cc(=O)n2nc(-c3cn(C)c4ccc(Cl)cc34)sc2n1,-42.5% (active)
22,C=CCc1cc(Cl)cc2c(OC(C)=O)c(C(C)=O)c(-c3ccccc3)nc12,116% (inactive)
23,O=C(Nc1nonc1-c1ccccc1)c1ccc(C(F)(F)F)cc1,101% (inactive)
24,CC(=O)Nc1nc2c(c(N)c1C#N)C(c1cccc(Cl)c1)C1=C(CCCC1=O)N2c1sc2c(c1C#N)CCCC2 (stereo not given),47.7% (inactive)
25,Cc1ccc(-c2nnc(COc3ccc(-c4nnc(N)s4)cc3)o2)cc1,72.7% (inactive)
